The text below walks through data of PubChem BioAssay.

The structures appear in SMILES notation. Records with an inconclusive call do not appear. Active and inactive are the calls of the source. Unless noted, no rule for the calls is given here.

The nature of experiment [1]: RPL19A-GFP modulators, yeast TOR pathway, confirmation, cell-based, S. cerevisiae, flow cytometry, cherry picks, mother/daughter gates (AID 2270;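 active = GFP response below 50% of the DMSO control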). As to conditions: S. cerevisiae RPL19A-GFP strain, 3 h, at 10 µM, stronger effect = lower value, 100 = same GFP as DMSO wells.
Experiment [2] in a line: LAP4-GFP expression modulators in yeast, confirmation, cell-based, cherry picks, flow cytometry, mother/daughter gates (AID 2271;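 active = GFP response above 150% of the DMSO control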;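 also: ratio of sample to DMSO plate mean so 100% equals DMSO level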). The note with it: S. cerevisiae LAP4-GFP strain, 3 h, at 10 µM, stronger effect = higher value.
Experiment [3] can be described thus: modulators of CIT2-GFP expression in yeast, confirmation, S. cerevisiae, GFP fusion, cherry picks, mother/daughter gates (AID 2274;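 active = GFP response above 150% of the DMSO level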). The note with it: S. cerevisiae CIT2-GFP strain, flow cytometry, 3 h, at 10 µM, stronger effect = higher value.
The nature of experiment [4]: yeast TOR pathway RPL19A-GFP modulators, primary screen, cell-based, S. cerevisiae, multiplex flow cytometry (AID 1862; in the data active = percent of DMSO control GFP below about 86%;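 also: lower values mimic rapamycin by blocking the RPL19A rise seen in DMSO cells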). As to conditions: S. cerevisiae RPL19A-GFP strain, flow cytometry fluorescence, 3 h; at 10 µM; stronger effect = lower value.
The nature of experiment [5]: modulators of CIT2-GFP expression in yeast, primary screen, S. cerevisiae, GFP fusion, multiplex flow cytometry (AID 1870;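 active = percent response above a set limit, the screen-wide mean plus 3 SD, cut at about 130% in these data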;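 also: barcoded CIT2-GFP strain pooled with four other GFP strains with rapamycin as positive control; median GFP fluorescence per well over plate mean of DMSO wells so 100% = DMSO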). The note with it: 3 h, at 10 µM, stronger effect = higher value.
Experiment [6] can be described thus: modulators of LAP4-GFP expression in yeast, primary screen, S. cerevisiae, multiplex flow cytometry (AID 1873;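 active = GFP signal, as percent of the solvent control, above the screen mean plus 3 SD, about 149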). As to conditions: 3 h, at 10 µM, stronger effect = higher value.
Experiment [7] is described as follows: inhibitors of CD8+ T cell-vesicle binding, pilot screen, LFA-1/ICAM-1 modulator project, MLPCN validation set, flow cytometry (AID 2523;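 active = response below a set limit, under 55% cells CD8-positive and vesicle-bound, and CD8 cells' 90th-percentile brightness under 279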;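 as to vesicle binding response: mean PE anti-B7-1 fluorescence of CD8+ cells relative to row control; 100% = QL9-loaded vesicles with DMSO vehicle in the same plate row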). As to conditions: 2C mouse CD8+ T cells, at 7 µM, stronger effect = lower value; double positive events: measured here: CD8+/vesicle+ event percentage.
Experiment [8] has as its target Integrin beta-1 (Homo sapiens) + Integrin alpha-4 (Homo sapiens) (UniProt P13612+P05556). Briefly: inhibition of HUTS-21 binding to VLA-4, pilot screen, VLA-4 allosteric modulator project, U937 cells, HUTS-21 mAb, flow cytometry, validation set (AID 2674;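 active = inhibition above 50%, about 3 SD of the validation set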;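 also: antibody binding induced by the VLA-4 ligand LDV present at three times its Kd; 0% = LDV ligand with antibody and no compound and 100% = antibody without LDV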). As to conditions: HUTS-21 LIBS mAb binding, at 6.7 µM, stronger effect = higher value.
The nature of experiment [9]: superoxide lowering in aged yeast cells, pilot screen, validation compound set (AID 2706;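 active = superoxide response below 65% of plate, a cut near 3 SD across the whole screen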;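 also: yeast exposed to compound for one week at 30 degrees C before staining; 100% = mean of all compound wells on the same plate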). The note with it: S. cerevisiae aging, superoxide DHE fluorescence; at 10 µM; stronger effect = lower value.
The target of experiment [10] is Beta-adrenergic receptor kinase 1 (Homo sapiens) (UniProt P25098). Description: GRK2 binders displacing RNA aptamer, biochemical, validation, human GRK2, bead flow cytometry (AID 488806;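 active = aptamer binding inhibition above 30%, about 3 SD of noise from non-fluorescent compounds; inactive = inhibition at or below 30%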). The note with it: bead-bound GRK2, FAM-aptamer displacement, at 10 µM, stronger effect = higher value.
Experiment [11] concerns the target Beta-2 adrenergic receptor (Homo sapiens) (UniProt P07550). Briefly: beta2AR agonists driving receptor internalization, pilot screen, cell-based, FAP fluorogen, flow cytometry, validation set (AID 504459;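 active = percent response above 42, roughly 3 SD of non-fluorescent test compounds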;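 also: agonist-driven loss of surface beta2AR via internalization measured by FAP dye flow cytometry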). As to conditions: Am2.2-beta2AR cells, FAP surface receptor flow cytometry; at 10 µM; stronger effect = higher value.
For experiment [12], the target named is AP-2 complex subunit beta (Homo sapiens) (UniProt P63010). Briefly: inhibitors of arrestin peptide binding to AP2, pilot screen, biochemical, validation set, GST-AP2 beads, flow cytometry (AID 504541;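 active = inhibition above 54%, about 3 SD of non-fluorescent compounds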;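 also: AP2 carries R879A mutation and is captured from E. coli lysate; bead-bound FITC arrestin peptide fluorescence measuring arrestin peptide binding to AP2; 0% = DMSO wells and 100% = excess unlabeled arrestin peptide control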). The note with it: FITC arrestin peptide, at 10 µM, stronger effect = higher value.
Experiment [13] in a line: yeast V-ATPase proton transport modulators, S. cerevisiae, pHLuorin, HTS validation (AID 504600; in the data active = response above about 15%;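 also: plate controls were DMSO for no effect and reference compound for full effect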). As to conditions: S. cerevisiae pHLuorin cytosolic pH, at 10 µM, stronger effect = higher value.
For experiment [14], the system named is anti-desmoglein-3 scFv antibody binding to human DSG3. Briefly: inhibitors of anti-DSG3 scFv binding to DSG3, pilot screen, biochemical, validation compound set, bead-based, flow cytometry (AID 588368;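 active = binding below the plate cutoff, the plate median minus 3 SD, with a reading above zero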;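 also: signal is the median channel fluorescence of bead-bound GFP antibody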). As to conditions: Protein G beads, DSG3-Fc, scFv-GFP binding, at 10 µM, stronger effect = lower value.
In experiment [15] the test system is Botulinum neurotoxin type F light chain protease (Clostridium botulinum). Briefly: Botulinum neurotoxin type F light chain protease inhibition, multiplex microsphere flow cytometry, validation set (AID 588459). As to conditions: multiplex microsphere protease substrate cleavage assay, at 10 µM, stronger effect = higher value.
The target in experiment [16] is Botulinum neurotoxin type A (Clostridium botulinum) (UniProt P0DPI0). Briefly: BoNT/A light chain protease inhibitors, biochemical, multiplex microsphere flow cytometry, validation set (AID 588460). As to conditions: at 10 µM, stronger effect = higher value.
The target in experiment [17] is Lethal factor (Bacillus anthracis) (UniProt P15917). Briefly: Lethal factor protease inhibitors, Bacillus anthracis, multiplex microsphere cleavage assay, validation set (AID 588461). The note with it: flow cytometry, at 10 µM, stronger effect = higher value.
A short description of experiment [18]: inhibitors of fungal efflux pumps CDR1, CDR2, MDR1, pilot screen, validation compound set, multiplex, phenotypic (AID 588506;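 active = efflux inhibition above 0.42, the validation set average plus 4 SD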;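 also: Nile Red retained in cells so higher fluorescence means more efflux inhibition; 0 = negative control wells and 1 = enniatin B 25 µM full block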). The note with it: S. cerevisiae pump-expressing triplex, Nile Red efflux flow cytometry; at 10 µM; stronger effect = higher value.
Experiment [19] concerns the target ATP-binding cassette sub-family B member 6 (Homo sapiens) (UniProt Q9NP58). Description: ABCB6 transporter inhibitors, pilot screen, K562-ABCB6 cells, flow cytometry, validation set (AID 588550;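 active = inhibition above the screen-wide mean plus 3 SD, about 51%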;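 also: 0% = DMSO wells and 100% = benzethonium chloride 70 µM positive control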). As to conditions: K562-ABCB6 porphyrin accumulation, 1 h, at 10 µM, stronger effect = higher value.
A short description of experiment [20]: promoters of myeloid differentiation in arrested cells, primary screen, cell-based, GFP/MAC1 double positive, flow cytometry, validation set (AID 588685;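 active = differentiation response of at least 50%, scaled between solvent and reference control, from cells with both markers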;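 also: compound exposure lasts four days before antibody staining and flow analysis; 0% = DMSO wells and 100% = 5 µM fulvestrant positive control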). The note with it: ER-HoxA9 marrow cells, stronger effect = higher value.
Setting [21] is: measured here: daughter cell gate.
[22] abbreviates: measured here: mother cell gate.
Setting [23] is: measured here: daughter cell gate response.
Setting [24] is: measured here: mother cell gate response.

ATP-binding cassette sub-family B member 6 (Homo sapiens), sequence (Q9NP58 whole entry, looked up): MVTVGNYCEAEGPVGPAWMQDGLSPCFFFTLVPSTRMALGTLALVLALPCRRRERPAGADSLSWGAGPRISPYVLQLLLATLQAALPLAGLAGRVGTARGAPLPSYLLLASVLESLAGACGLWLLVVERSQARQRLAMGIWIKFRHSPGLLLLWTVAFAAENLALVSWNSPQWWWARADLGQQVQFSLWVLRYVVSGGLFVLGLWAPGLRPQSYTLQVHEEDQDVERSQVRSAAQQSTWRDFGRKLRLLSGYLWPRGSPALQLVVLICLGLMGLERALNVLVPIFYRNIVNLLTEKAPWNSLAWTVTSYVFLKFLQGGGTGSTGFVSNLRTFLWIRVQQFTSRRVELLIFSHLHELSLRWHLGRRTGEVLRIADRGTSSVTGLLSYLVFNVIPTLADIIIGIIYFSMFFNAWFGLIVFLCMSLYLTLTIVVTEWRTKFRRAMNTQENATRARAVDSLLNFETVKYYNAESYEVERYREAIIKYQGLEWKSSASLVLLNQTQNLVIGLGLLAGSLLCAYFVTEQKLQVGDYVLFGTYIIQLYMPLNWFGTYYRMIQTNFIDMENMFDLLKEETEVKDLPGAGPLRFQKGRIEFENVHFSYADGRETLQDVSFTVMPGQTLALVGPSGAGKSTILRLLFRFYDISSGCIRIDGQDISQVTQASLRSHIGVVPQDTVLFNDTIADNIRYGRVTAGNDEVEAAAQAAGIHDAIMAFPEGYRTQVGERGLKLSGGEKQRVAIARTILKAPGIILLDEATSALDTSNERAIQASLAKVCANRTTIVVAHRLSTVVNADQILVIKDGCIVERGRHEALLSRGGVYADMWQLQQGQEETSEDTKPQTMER
Botulinum neurotoxin type A (Clostridium botulinum), sequence (P0DPI0 whole entry, looked up): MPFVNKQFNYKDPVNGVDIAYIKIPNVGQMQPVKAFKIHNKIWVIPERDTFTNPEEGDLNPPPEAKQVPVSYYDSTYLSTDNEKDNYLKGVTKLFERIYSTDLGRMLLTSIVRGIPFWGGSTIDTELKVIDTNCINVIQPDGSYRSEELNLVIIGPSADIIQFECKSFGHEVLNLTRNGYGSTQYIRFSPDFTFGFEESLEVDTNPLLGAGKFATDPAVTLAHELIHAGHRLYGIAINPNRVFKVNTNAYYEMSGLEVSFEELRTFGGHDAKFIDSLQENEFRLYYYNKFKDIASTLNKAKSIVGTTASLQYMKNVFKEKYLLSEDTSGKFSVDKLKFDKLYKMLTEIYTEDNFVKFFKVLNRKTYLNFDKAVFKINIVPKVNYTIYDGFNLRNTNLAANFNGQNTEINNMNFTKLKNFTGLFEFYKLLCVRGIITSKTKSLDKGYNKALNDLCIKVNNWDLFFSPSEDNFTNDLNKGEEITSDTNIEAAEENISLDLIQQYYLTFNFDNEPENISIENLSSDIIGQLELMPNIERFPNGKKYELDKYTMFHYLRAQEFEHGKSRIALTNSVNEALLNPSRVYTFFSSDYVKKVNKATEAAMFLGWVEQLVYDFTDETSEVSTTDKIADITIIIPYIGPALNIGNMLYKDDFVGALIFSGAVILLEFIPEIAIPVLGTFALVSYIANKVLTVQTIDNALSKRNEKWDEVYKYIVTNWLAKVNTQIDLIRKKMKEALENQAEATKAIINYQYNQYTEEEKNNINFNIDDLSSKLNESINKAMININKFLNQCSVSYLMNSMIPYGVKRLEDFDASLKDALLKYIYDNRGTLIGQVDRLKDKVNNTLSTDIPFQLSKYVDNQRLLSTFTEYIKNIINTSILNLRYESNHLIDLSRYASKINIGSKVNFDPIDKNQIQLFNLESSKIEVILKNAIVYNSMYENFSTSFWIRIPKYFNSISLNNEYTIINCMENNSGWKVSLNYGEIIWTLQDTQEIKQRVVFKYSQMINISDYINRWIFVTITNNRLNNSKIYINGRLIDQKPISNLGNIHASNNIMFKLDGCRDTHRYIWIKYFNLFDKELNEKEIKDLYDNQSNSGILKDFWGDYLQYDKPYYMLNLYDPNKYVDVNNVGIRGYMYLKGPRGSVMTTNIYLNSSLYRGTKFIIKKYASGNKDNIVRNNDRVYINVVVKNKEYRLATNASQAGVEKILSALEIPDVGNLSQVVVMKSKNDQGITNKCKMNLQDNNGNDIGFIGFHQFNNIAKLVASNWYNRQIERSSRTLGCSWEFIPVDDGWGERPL
Beta-2 adrenergic receptor (Homo sapiens), sequence (P07550 whole entry, looked up): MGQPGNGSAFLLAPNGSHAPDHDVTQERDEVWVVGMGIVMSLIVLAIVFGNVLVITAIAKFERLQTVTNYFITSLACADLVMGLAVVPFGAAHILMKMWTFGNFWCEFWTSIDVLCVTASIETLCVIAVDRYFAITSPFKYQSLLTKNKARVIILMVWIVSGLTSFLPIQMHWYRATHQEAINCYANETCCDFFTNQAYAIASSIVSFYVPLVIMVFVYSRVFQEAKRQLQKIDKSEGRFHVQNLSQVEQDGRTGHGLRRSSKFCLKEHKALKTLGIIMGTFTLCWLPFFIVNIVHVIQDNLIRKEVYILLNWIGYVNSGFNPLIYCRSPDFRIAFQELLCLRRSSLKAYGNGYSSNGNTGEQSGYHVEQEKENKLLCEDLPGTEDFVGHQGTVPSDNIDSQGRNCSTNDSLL
Integrin beta-1 (Homo sapiens) + Integrin alpha-4 (Homo sapiens), sequence (P05556 whole entry, looked up): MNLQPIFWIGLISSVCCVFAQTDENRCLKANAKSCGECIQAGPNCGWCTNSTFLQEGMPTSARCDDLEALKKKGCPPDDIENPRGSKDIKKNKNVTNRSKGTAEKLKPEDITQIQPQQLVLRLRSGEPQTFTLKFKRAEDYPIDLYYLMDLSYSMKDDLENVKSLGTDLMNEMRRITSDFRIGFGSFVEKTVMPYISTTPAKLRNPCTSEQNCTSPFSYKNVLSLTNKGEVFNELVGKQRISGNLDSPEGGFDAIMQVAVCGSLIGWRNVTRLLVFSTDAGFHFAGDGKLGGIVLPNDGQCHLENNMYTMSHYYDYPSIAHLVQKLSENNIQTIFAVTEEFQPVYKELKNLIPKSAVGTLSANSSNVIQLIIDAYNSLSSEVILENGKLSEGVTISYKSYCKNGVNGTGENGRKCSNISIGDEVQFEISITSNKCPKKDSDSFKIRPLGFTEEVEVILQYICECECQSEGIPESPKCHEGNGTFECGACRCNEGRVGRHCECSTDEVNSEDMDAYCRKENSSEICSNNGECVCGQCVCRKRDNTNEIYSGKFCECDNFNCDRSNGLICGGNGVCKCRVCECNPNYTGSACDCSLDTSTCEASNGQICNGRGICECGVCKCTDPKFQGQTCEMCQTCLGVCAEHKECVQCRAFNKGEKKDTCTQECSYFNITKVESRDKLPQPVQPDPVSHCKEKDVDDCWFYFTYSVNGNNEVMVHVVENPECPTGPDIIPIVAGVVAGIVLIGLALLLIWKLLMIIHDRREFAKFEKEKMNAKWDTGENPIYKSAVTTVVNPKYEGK
Integrin beta-1 (Homo sapiens) + Integrin alpha-4 (Homo sapiens), sequence (P13612 whole entry, looked up): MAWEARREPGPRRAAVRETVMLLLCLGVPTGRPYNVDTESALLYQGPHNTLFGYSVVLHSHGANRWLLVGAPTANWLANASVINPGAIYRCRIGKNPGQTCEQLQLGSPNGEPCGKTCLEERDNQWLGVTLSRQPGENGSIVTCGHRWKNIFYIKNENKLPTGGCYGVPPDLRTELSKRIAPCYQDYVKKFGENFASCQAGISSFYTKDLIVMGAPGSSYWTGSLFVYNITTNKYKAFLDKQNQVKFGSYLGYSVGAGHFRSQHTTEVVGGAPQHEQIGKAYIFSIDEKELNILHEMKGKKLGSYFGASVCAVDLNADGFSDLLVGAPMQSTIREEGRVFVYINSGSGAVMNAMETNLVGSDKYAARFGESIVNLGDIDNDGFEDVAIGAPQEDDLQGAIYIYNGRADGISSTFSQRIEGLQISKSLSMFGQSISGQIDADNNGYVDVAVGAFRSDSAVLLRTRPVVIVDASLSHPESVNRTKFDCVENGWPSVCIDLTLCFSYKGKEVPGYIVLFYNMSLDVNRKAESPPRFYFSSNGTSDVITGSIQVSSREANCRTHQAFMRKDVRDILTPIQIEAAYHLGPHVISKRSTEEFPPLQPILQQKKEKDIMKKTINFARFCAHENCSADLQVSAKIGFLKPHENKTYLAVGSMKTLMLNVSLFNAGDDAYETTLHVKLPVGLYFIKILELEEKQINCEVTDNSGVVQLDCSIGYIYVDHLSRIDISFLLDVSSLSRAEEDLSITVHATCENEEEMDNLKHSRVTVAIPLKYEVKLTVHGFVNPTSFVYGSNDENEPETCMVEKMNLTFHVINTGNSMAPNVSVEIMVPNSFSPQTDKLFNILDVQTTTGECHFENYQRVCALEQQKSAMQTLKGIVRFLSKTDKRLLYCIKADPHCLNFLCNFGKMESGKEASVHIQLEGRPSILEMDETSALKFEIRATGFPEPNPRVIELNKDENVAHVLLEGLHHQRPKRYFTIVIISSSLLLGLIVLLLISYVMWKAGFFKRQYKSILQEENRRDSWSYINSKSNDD
Beta-adrenergic receptor kinase 1 (Homo sapiens), sequence (P25098 whole entry, looked up): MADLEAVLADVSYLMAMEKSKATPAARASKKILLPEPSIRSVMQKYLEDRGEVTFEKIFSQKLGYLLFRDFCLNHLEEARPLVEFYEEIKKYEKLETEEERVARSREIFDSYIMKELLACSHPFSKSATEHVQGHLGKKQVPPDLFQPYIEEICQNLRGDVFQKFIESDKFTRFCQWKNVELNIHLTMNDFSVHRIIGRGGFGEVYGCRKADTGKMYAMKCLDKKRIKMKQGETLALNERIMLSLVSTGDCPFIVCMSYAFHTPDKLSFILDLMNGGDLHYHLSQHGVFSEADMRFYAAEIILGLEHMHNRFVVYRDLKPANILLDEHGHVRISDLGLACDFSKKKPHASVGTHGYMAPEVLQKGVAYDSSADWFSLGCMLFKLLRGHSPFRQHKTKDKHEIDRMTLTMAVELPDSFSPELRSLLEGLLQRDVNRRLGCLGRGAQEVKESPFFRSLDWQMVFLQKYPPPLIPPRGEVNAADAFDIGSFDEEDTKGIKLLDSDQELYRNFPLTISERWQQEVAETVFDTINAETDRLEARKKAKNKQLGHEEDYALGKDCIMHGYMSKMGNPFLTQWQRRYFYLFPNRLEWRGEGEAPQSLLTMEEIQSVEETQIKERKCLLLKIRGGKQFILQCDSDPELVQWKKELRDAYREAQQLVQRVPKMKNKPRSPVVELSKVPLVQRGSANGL

Consider `O=C1NC(=O)N(c2ccccc2)C(=O)/C1=C\c1ccc([N+](=O)[O-])o1`, for which the GFP response vs DMSO in [1] is 98.7% (inactive); in experiment [1] (setting [21]), 99.8%; in experiment [1] (setting [22]), 98%. For the same molecule, the GFP response relative to DMSO in experiment [2] was 101% (inactive); in [2] (setting [23]), 101%; in experiment [2] (setting [24]) it was 102%. Moreover, the figures for the GFP response, % of DMSO in [3], in experiment [3] (setting [21]) and in [3] (setting [22]) were 103% (inactive), 105% and 104%, respectively.

For `Cc1ccc(/C=C2\C(=O)NC(=O)N(CC3CCCO3)C2=O)s1` (stereo not given), the GFP response vs DMSO in experiment [1] was 92.7% (inactive); in [1] (setting [21]), 95.9%; in [1] (setting [22]) it was 94.8%. In addition, the GFP response relative to DMSO in [2] is 102% (inactive); in [2] (setting [23]) it was 102%; in experiment [2] (setting [24]) it was 104%. The results for the GFP response, % of DMSO in experiment [3], in experiment [3] (setting [21]) and in experiment [3] (setting [22]) were 82.6% (inactive), 86.2% and 79.5%, respectively.

In the case of `CCCCn1c(=O)c(C(=O)Nc2ccsc2C(=O)OC)c(O)c2ccccc21`, the GFP response vs DMSO in experiment [1] was 101% (inactive); in [1] (setting [21]) it was 94.9%; in experiment [1] (setting [22]) it was 100%. Moreover, the GFP response relative to DMSO in [2] is 94.4% (inactive); in [2] (setting [23]) it was 95.9%; in experiment [2] (setting [24]), 94.1%. The GFP response, % of DMSO in experiment [3] is 95.9% (inactive); in [3] (setting [21]), 93.8%; in experiment [3] (setting [22]) it was 95.6%.

`O=C1NC(=O)C(=Cc2ccc(Sc3ccccc3)o2)C(=O)N1`: the GFP response vs DMSO was 103% (inactive) in [1], 93.1% in experiment [1] (setting [21]) and 89.2% in experiment [1] (setting [22]). Moreover, the GFP response relative to DMSO in experiment [2] was 140% (inactive); in experiment [2] (setting [23]), 107%; in experiment [2] (setting [24]), 148%. Besides, the GFP response, % of DMSO in experiment [3] is 91.2% (inactive); in [3] (setting [22]) it was 77.2%.

Turning to `O=[N+]([O-])c1ccc(N2CCNCC2)cc1Sc1ccccn1`, the values for the GFP response vs DMSO in experiment [1], in [1] (setting [21]) and in experiment [1] (setting [22]) were 98.4% (inactive), 98.4% and 99.4%, respectively. Further, the GFP response relative to DMSO in experiment [2] was 91.4% (inactive); in experiment [2] (setting [23]) it was 92.5%; in experiment [2] (setting [24]) it was 91.1%. The GFP response, % of DMSO in experiment [3] is 96.5% (inactive); in [3] (setting [21]) it was 96.5%; in [3] (setting [22]) it was 95.5%.

For the molecule `Fc1ccc(C(OCCN2CCCC2)c2ccc(Br)cc2)cc1` (stereo not given), in [4], the percent of DMSO control GFP is 98.8% (inactive). For the same molecule, the percent response of DMSO control in [5] was 93.9% (inactive). The GFP response vs DMSO in experiment [6] was 109% (inactive). Further, in [7], the double positive events was found to be 69.4%. For the same molecule, in [7], the vesicle binding response is 310% (inactive). Moreover, the inhibition in [8] was -4.52% (inactive); in [12], -3.21% (inactive); in experiment [15], 5.6% (inactive); in experiment [16] it was -0.6% (inactive); in experiment [17], 3% (inactive); in experiment [19], 7% (inactive). In experiment [9], the superoxide response (% of plate) was 94.6% (inactive). Also, in experiment [10], the aptamer binding inhibition is -9% (inactive). The response is 11.4% (inactive) in [11] and 0.75% (inactive) in [13]. Besides, the binding (% of control) in experiment [14] is 103% (inactive). In experiment [18], the efflux inhibition (fraction of control) was 0.84 (active). For the same molecule, in experiment [20], the differentiation response was 16.8% (inactive).

Regarding `O=C1C=Cc2ccccc2C1=O`, the percent of DMSO control GFP in experiment [4] is 102% (inactive). Also, the percent response of DMSO control in experiment [5] is 116% (inactive). The GFP response vs DMSO in [6] is 89.1% (inactive). The double positive events in experiment [7] amounted to 43.3%. In addition, the vesicle binding response in experiment [7] was 71.6% (active). Further, the inhibition was -65.3% (inactive) in experiment [8]; 8% (inactive) in [12]; -1.2% (inactive) in [15]; 1.7% (inactive) in [16]; 1.9% (inactive) in [17]; 7% (inactive) in experiment [19]. Moreover, the superoxide response (% of plate) in experiment [9] is 129% (inactive). Further, the aptamer binding inhibition in experiment [10] was 2% (inactive). The values for the response in experiment [11] and in experiment [13] were -20.4% (inactive) and 1.9% (inactive), respectively. In addition, the binding (% of control) in [14] was 109% (inactive). In [18], the efflux inhibition (fraction of control) was -0.09 (inactive). For the same molecule, the differentiation response in [20] is 5.73% (inactive).
